Laboratory results published in PubChem BioAssay.
Active and inactive are the calls of the source.

Legend:
[1] = adipocyte viability effects, profiling panel, cell-based, 3T3-L1 adipocytes, calcein-AM fluorescence, 48 h, basal (AID 1163); conditions: 3T3-L1 adipocytes viability, higher = more signal
[2] = HepG2 cell viability effects, profiling panel, calcein-AM fluorescence, 48 h, basal (AID 1164); conditions: higher = more signal
[3] = MM1S cell viability effects, profiling panel, calcein-AM fluorescence, 48 h, basal (AID 1165); conditions: higher = more signal;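 further: viability of MM1S multiple myeloma cells under basal unstimulated conditions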
[4] = basal RPMI8226 viability, no added stimulus, profiling panel, cell-based, calcein-AM fluorescence, 48 h, PK04 Diversity Set (AID 1166); conditions: RPMI8226 myeloma viability, higher = more signal;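 further: cells grown under basal conditions without added stimulus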
[5] = basal HepG2 mitochondrial membrane potential changes, profiling panel, cell-based, JC-1 fluorescence, 24 h, 100 nL compound (AID 1167); conditions: higher = more signal
[6] = basal 3T3-L1 adipocyte mitochondrial potential changes, profiling panel, cell-based, JC-1 fluorescence, 3T3-L1 adipocytes, 24 h, 100 nL compound (AID 1168); conditions: JC-1 mitochondrial fluorescence, higher = more signal, called active from +8 up or from −8 down
[7] = basal RPMI8226 mitochondrial membrane potential changes, profiling panel, cell-based, JC-1 fluorescence, 24 h, 100 nL compound (AID 1169); conditions: RPMI8226 myeloma, JC-1 mitochondrial potential fluorescence, higher = more signal
[8] = basal MM1S mitochondrial membrane potential changes, profiling panel, cell-based, JC-1 fluorescence, 24 h, 100 nL compound (AID 1170); conditions: higher = more signal
[9] = A549 lung cancer cell viability effects, profiling panel, resazurin fluorescence, 24 h, PK04 Diversity Set (AID 1171); conditions: higher = more signal, called active from +8 up or from −8 down
[10] = HepG2 liver cancer cell viability effects, profiling panel, resazurin fluorescence, 24 h, PK04 Diversity Set (AID 1172); conditions: higher = more signal
[11] = basal S. cerevisiae growth modulation, no modifier, primary screen, OD600, strain BY4716, 24 h, basal condition (AID 1173); conditions: OD600, 24 h, higher = more signal, called active from +8 up or from −8 down
[12] = MM1S myeloma cell viability, profiling panel, resazurin fluorescence, basal, 24 h, PK04 Diversity Set (AID 1174); conditions: higher = more signal, called active from +8 up or from −8 down;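 further: MM1S multiple myeloma cell line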
[13] = target: Dihydroorotate dehydrogenase (quinone), mitochondrial (Plasmodium falciparum (isolate 3D7)) (UniProt Q08210); assay: PfDHODH enzyme inhibitors, primary screen, biochemical, C-terminal His tag, absorbance 600 nm (AID 1175); conditions: DCIP absorbance 600 nm, higher = more signal, called active from +8 up or from −8 down;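 further: recombinant parasite enzyme with a five histidine tag at its C terminus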
[14] = S. cerevisiae RM11-1a growth modifiers, primary screen, strain RM11-1a, OD600, basal, 24 h (AID 1177); conditions: OD600, 24 h, higher = more signal, called active from +8 up or from −8 down;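 further: cultures grown under basal conditions with no added stressor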
[15] = E. coli acrAB mutant growth effects, primary screen, E. coli filamentation inducers, strain DRC39, OD650, 24 h (AID 1178); conditions: higher = more signal, called active from +8 up or from −8 down;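 further: growth measured as culture turbidity by optical density at 650 nm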
[16] = E. coli acrAB mutant growth effects, primary screen, E. coli filamentation inducers, strain DRC39, OD650, 48 h (AID 1179);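 further: screen aims at cell division blockers that make cells filament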; conditions: E. coli DRC39 delta-acrAB growth, higher = more signal, called active from +8 up or from −8 down
[17] = RPMI8226 myeloma cell viability, profiling panel, resazurin fluorescence, basal, 24 h, PK04 Diversity Set (AID 1180); conditions: higher = more signal;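 further: RPMI8826 multiple myeloma cell line at 5000 cells per well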
[18] = target: E3 ubiquitin-protein ligase XIAP (Homo sapiens) (UniProt P98170); assay: XIAP binders, primary screen, biophysical, small-molecule microarray, fluorescence 635 nm (AID 1181); conditions: small-molecule microarray binding, higher = more signal;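 further: score merges 667 nm emission and signal to noise over triplicate slides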
[19] = system: XIP peptide (Xip251-270) binding; assay: small-molecule binders of XIP peptide, primary screen, biochemical, small-molecule microarray, fluorescence 635/667 nm, 0.1 µg/mL protein (AID 1182); conditions: fluorescent protein binding, 635 nm, higher = more signal, called active from +8 up or from −8 down
XIP peptide (Xip251-270) = assay: small-molecule binders of XIP peptide, primary screen, biochemical, small-molecule microarray, fluorescence 635/667 nm, 0.5 µg/mL protein (AID 1183); conditions: small-molecule microarray binding, fluorescence 635 nm; higher = more signal

Sequence of Dihydroorotate dehydrogenase (quinone), mitochondrial (Plasmodium falciparum (isolate 3D7)) (Q08210 whole entry, looked up): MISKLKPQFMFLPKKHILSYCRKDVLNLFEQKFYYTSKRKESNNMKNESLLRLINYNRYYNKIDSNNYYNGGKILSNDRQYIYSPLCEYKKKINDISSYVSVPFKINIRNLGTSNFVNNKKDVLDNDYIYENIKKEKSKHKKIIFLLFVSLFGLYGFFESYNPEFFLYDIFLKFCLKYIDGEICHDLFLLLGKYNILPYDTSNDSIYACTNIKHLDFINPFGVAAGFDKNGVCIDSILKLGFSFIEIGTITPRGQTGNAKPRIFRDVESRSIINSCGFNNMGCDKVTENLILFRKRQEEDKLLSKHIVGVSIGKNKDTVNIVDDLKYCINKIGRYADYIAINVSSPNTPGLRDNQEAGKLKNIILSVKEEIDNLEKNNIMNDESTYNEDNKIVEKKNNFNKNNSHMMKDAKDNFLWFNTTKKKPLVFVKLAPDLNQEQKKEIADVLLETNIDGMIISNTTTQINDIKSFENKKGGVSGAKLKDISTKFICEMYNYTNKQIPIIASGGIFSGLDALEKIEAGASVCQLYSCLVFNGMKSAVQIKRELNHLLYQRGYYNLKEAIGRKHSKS
Sequence of E3 ubiquitin-protein ligase XIAP (Homo sapiens) (P98170 whole entry, looked up): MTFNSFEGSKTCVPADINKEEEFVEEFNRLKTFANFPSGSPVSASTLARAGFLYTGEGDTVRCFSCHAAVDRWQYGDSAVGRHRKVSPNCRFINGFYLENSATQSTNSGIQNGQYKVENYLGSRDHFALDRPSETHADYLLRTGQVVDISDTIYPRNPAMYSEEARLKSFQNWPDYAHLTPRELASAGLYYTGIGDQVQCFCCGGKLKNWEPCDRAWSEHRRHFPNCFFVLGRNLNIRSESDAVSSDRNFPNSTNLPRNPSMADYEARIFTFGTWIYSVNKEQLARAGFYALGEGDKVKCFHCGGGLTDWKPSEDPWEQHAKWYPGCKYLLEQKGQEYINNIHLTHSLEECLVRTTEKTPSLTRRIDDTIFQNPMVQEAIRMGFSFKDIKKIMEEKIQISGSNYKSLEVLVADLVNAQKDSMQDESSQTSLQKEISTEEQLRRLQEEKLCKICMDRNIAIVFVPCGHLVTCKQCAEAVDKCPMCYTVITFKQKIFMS

Compound	z-score [1]	z-score [2]	z-score [3]	z-score [4]	z-score [5]	z-score [6]	z-score [7]	z-score [8]	z-score [9]	z-score [10]	z-score [11]	z-score [12]	composite z-score [13]	z-score [14]	z-score [15]	z-score [16]	z-score [17]	composite z-score [18]	composite z-score [19]	composite z-score (XIP peptide (Xip251-270))
C=CCC(OC(C)=O)[C@@H]1[C@@H](N(Cc2cccc3ccccc23)C(=O)c2cccc3ccccc23)c2cc(OCCCO)ccc2N1C(=O)Cc1ccc(OC)cc1 (stereo not given in full)	2.56	0.486	1.7	-1.28	3.07	0.451 (inactive)	0.402	0.779	-0.245 (inactive)	0.147	-3 (inactive)	1.09 (inactive)	0.848 (inactive)	-1.48 (inactive)	1.35 (inactive)	0.717 (inactive)	0.301	0.108	0.936 (inactive)	-0.314
C=CCN1C(=O)[C@@]2(O[C@@H](CCn3cc(CCO)nn3)[C@H]([Si](C)(C)c3ccc(OC)cc3)[C@H]2C)c2cc(NC(=O)c3ccc(OC)cc3)ccc21	1.2	-0.408	-2.91	-3.3	0.978	0.659 (inactive)	-0.925	0.212	-1.27 (inactive)	-0.322	-4.11 (inactive)	-1.55 (inactive)	-0.118 (inactive)	0.901 (inactive)	1.55 (inactive)	1 (inactive)	-1.51	-0.168	-0.025 (inactive)	0.442
C=CCOC(=O)[C@H]1[C@@H]2C(=O)O[C@@H](c3ccccc3)[C@@H](c3ccccc3)N2[C@@H](c2ccc(OCCOC(=O)[C@H]3C[C@H]4C(=O)N5CCC[C@H]5C(=O)N4[C@H]3c3cccc(OCCO)c3)cc2)[C@]12C(=O)Nc1ccccc12	1.19	-0.588	-1.73	0.791	-0.558	0.569 (inactive)	-0.585	-0.673	0.601 (inactive)	0.0928	0.22 (inactive)	1.26 (inactive)	0.493 (inactive)	1.16 (inactive)	0.971 (inactive)	0.184 (inactive)	1.37	0.298	1.33 (inactive)	0.809
O=C1O[C@H](c2ccccc2)[C@H](c2ccccc2)N2[C@H]1[C@@H](C(=O)NC[C@H](O)c1ccccc1)[C@]1(C(=O)Nc3ccc(C#CC4(O)CCCCCC4)cc31)[C@H]2c1ccc(O)cc1	1.43	-0.641	-0.804	-1.62	-1.71	-0.947 (inactive)	-0.672	-0.566	0.814 (inactive)	0.82	-1.55 (inactive)	0.557 (inactive)	-0.154 (inactive)	-0.49 (inactive)	0.487 (inactive)	0.972 (inactive)	0.327	-0.141	1.05 (inactive)	0.444
O=C(O)[C@H]1C[C@H]2C(=O)NCC(=O)N2[C@H]1c1cccc(OCCO)c1	0.926	-0.59	-1.13	-0.319	1.27	-0.116 (inactive)	-0.186	1.14	-0.0876 (inactive)	0.354	-1.62 (inactive)	1.21 (inactive)	-1.04 (inactive)	-1.25 (inactive)	0.712 (inactive)	-0.057 (inactive)	0.62	0.182	0.865 (inactive)	0.938
CCN(CC)c1ccc(N2CC=CC34O[C@@H]5C=CCOC(=O)[C@@H]5[C@H]3C(=O)N(C(C)CO)[C@@H]4C2=O)cc1 (stereo not given in full)	0.754	0.0598	1.15	-0.262	0.469	0.382 (inactive)	-0.809	0.907	0.924 (inactive)	0.878	-0.746 (inactive)	1.3 (inactive)	-0.393 (inactive)	-0.0464 (inactive)	1.7 (inactive)	1.31 (inactive)	0.587	-0.0277	0.149 (inactive)	-1.73
COc1ccc([Si](C)(C)[C@H]2[C@H](CCO)O[C@@]3(C(=O)N(Cc4ccc(N5C(=O)c6cccc7cccc5c67)cc4)c4ccccc43)[C@@H]2C)cc1	2.06	-2.91	-1.23	-3.75	0.00974	1.68 (inactive)	-1.07	-1.6	-2.51 (inactive)	-1.26	-0.433 (inactive)	-2.4 (inactive)	-0.344 (inactive)	2.48 (inactive)	2.3 (inactive)	1.4 (inactive)	-4.55	0.0223	0.529 (inactive)	0.623
C=C(COC)C(=O)CC[C@H](OC(=O)c1cccnc1)c1cccc(OCCO)c1	1.13	-1.38	-3.32	-0.941	0.872	0.984 (inactive)	-0.169	-0.615	0.633 (inactive)	0.282	-0.221 (inactive)	0.839 (inactive)	-0.236 (inactive)	1.61 (inactive)	1.09 (inactive)	0.757 (inactive)	-0.581	0.0792	0.804 (inactive)	-0.661
